In the library only some 12% were active in any assay of this set; here they are far more common.
RORgamma inh: qHTS for inhibitors of ROR gamma transcriptional activity; AID 2551, 2010; Drosophila S2 Gal4-RORgamma UAS-luciferase reporter, 20 h; Nuclear receptor ROR-gamma (Mus musculus), P51450; actives 5.4% (n = 310,000); Potency, µM (top dose mostly 53.6 µM), inactives show top-dose activity change, negative = inhibition, actives largely listed as inhibitors; further: nearly all actives have a fitted effect of over 60% in size
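Using a luciferase readout, inhibitors were identified by reduced reporter activity in Drosophila cells coexpressing a copper-inducible Gal4–ROR gamma fusion and UAS-driven Photinus luciferase, incubated 20 hr after 700 uM copper sulfate.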
ALDH1A1 block: qHTS Assay for Inhibitors of Aldehyde Dehydrogenase 1 (ALDH1A1); actives 7.3% (n = 220,000); AID 1030, 2008; Potency, µM (titrated, usually from 75.3 µM), for inactives: at the top dose activity, negative = inhibition, usual class: inhibitors; Purified ALDH1A1, NADH fluorescence, propionaldehyde substrate; Aldehyde dehydrogenase 1A1 (Homo sapiens), P00352; active means well fitted inhibition curve with a large enough effect, not every such curve was filed as active; inconclusive means small, poorly fitted or top-dose-only effect, or another doubt; inactive means no such curve, though single readings can be large or run the other way;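 further: plate controls were no enzyme wells and a reference inhibitor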
VP16 counter: VP16 counterscreen qHTS for inhibitors of ROR gamma transcriptional activity; Drosophila S2 Gal4-VP16 UAS-luciferase, luminescence, 20 h; Potency, µM (series often up to 53.6 µM), inactives show at the top dose activity, negative = inhibition, actives largely listed as inhibitors; actives 3.5% (n = 310,000);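 further: Gal4-VP16 expression switched on by copper sulfate through the metallothionein promoter; nearly all actives have a fitted effect of over 50% in size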
PLK1 PBD inh: qHTS for Inhibitors of PLK1-PDB (polo-like kinase 1 - polo-box domain): Primary Screen | Potency, µM, without a hit: max response, negative = inhibition, usual class: inhibitors | AID 720504, 2013 | Plk1 PBD binding of FITC phosphopeptide, fluorescence polarization | Serine/threonine-protein kinase PLK1 (Homo sapiens), P53350 | actives 2.8% (n = 360,000); further: series mostly up to about 57 µM; nearly all actives have a fitted effect of over 65% in size
Target sequence (P53350 whole entry, looked up, the tested form may be a part): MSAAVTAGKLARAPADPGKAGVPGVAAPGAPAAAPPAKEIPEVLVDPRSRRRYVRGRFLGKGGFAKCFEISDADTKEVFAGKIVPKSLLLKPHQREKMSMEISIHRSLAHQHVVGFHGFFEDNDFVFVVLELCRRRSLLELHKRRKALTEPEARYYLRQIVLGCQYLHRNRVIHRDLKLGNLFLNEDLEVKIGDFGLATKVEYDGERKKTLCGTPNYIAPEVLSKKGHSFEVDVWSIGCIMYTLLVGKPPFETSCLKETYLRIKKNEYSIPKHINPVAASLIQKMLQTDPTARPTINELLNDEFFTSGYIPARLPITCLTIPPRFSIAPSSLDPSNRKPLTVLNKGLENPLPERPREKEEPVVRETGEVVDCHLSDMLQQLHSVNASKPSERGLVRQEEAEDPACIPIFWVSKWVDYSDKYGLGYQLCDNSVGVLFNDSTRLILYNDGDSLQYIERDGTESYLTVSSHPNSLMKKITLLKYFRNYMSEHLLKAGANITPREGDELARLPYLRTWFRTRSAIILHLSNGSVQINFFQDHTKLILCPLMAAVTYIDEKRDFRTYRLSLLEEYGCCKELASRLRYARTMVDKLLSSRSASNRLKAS
Sfp inh: qHTS Assay for Inhibitors of Bacillus subtilis Sfp phosphopantetheinyl transferase (PPTase) | actives 3.5% (n = 310,000) | Potency, µM, inactives show largest response in the series, negative = inhibition, actives largely listed as inhibitors | AID 1490, 2009 | Biochemical Sfp PPTase activity, qHTS | 4'-phosphopantetheinyl transferase ffp (Bacillus subtilis), Q9F4F7;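 further: the enzyme is Sfp with the accession as filed and its product quenches rhodamine fluorescence; 0% = enzyme reaction without inhibitor and -100% = no enzyme wells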
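Compounds were incubated with enzyme (final 15 nM) for 15 min at room temperature before substrate addition started the reaction. Fluorescence at 525 nm excitation, 598 nm emission was recorded immediately and after 30 minutes.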
Starred values were filed as active, the others as inactive; ? = inconclusive; / = not tested or not shown; [ ] = another dose, or the depositor's remark. Unless noted, the call rests on the fitted dose curve; in most records, active means well fitted curve in the direction sought with a large enough effect; inconclusive means small, poorly fitted or top-dose-only effect, or another doubt; inactive means no such curve, though single readings can be large; an effect the other way counts as inactive or inconclusive. Unless noted, on the % scale 0 is the no-effect control and ±100 the full control effect; potency means the concentration at half of the fitted maximal effect.

SMILES	RORgamma inh	ALDH1A1 block	VP16 counter	PLK1 PBD inh	Sfp inh
Cc1cc(/C=C2\SC(=S)N(C)C2=O)c(C)n1-c1ccc(O)cc1	?	/	0.63µM*	-9%	-1%
O=C(NC(CO)C(O)c1ccc([N+](=O)[O-])cc1)C(Cl)Cl (stereo not drawn)	18%	-7%	5%	-5%	28%
C[C@H]1[C@H](C)CC[C@]2(C(=O)O)CC[C@]3(C)C(=CC[C@@H]4[C@@]5(C)C[C@@H](O)[C@H](O)C(C)(C)[C@@H]5CC[C@]43C)[C@H]12	10µM*	2%	?	0%	3%
Cc1ccc(-c2csc(=S)[nH]2)cc1	7.1µM*	14µM*	?	?	35µM*
COc1ccc(-c2csc(N(Cc3ccco3)C(=O)c3cccs3)n2)cc1	-2%	/	4%	-17%	?
C[C@@H]1CN([C@@H](C)CO)S(=O)(=O)c2ccc(Br)cc2O[C@H]1CN(C)C(=O)c1ccccc1	/	/	/	-7%	/
Cc1ccc(S(=O)(=O)NCC2CCC(C(=O)NCCCOC(C)C)CC2)cc1 (stereo not drawn)	22%	0.71µM*	-5%	/	0%
COc1ccc(Cl)cc1NC(=O)C1CCCN(S(C)(=O)=O)C1 (stereo not drawn)	3%	/	6%	-1%	6%
CCn1c(=O)cc(C(=O)OC)sc1=Nc1ccc(F)c(F)c1	22µM*	-15%	?	-8%	-17%
CCOC(=O)COn1c(=O)c(-c2ccco2)[n+]([O-])c2ccccc21	0%	-2%	-1%	-23%	25µM*
CCOC(=O)c1cc(C#N)c(SCC(=O)O)[nH]c1=O	7%	?	6%	-12%	50µM*
O=C(Oc1cc2oc(=O)cc(-c3ccccc3)c2cc1Cl)C1CCCCC1	-10%	?	-11%	-4%	-10%
O=C(CSc1nc2ccccc2n1CC(=O)N1CCCC1)Nc1ccc2c(c1)OCO2	44%	?	4%	-2%	-1%
Cc1ccccc1CS(=O)(=O)Cc1ccc(C(=O)NCCc2ccccc2)o1	32%	/	-5%	30µM*	12%
CN(Cc1cccc2ccccc12)Cc1cccc2ccccc12	/	10%[13.5 µM]	/	/	/
O=C(CC1CCCC1)N1CCN(S(=O)(=O)c2cccc(F)c2)CC1	/	/	/	0%	/
COC(=O)CSc1nnc(COc2ccc3ccccc3c2)o1	-2%	/	-18%	-17%	1%
Cc1nc(N2CCN(S(=O)(=O)c3cccs3)CC2)c2c(-c3ccccc3)c(C)sc2n1	/	/	/	-26%	/
CC(=O)NCCNc1nc(-c2ccccc2C)nc2ccccc12	11%	?	3%	/	19%
CCOC(=O)c1c(C)c(C(=O)N2CCN(C(=O)c3ccco3)CC2)c(C)n1C	-3%	13µM*	-12%	-5%	4%
CCNS(=O)(=O)c1ccc(NC(=O)c2ccc(Cn3cc([N+](=O)[O-])cn3)o2)cc1	4%	19µM*	-15%	1%	1%
Oc1ccc(Cc2cc(Cl)cc(Cl)c2O)cc1Cl	/	9%[13.5 µM]	/	/	/
O=C(CCn1[nH]c(=O)c2ccccc2c1=O)OC1CCCCC1	?	?	22µM*	-4%	2%
CN(C(=S)Nc1ccc(F)cc1)C1(c2ccccc2Cl)CCCCC1=O (stereo not drawn)	8.9µM*	-4%	-4%	0%	1%
Cc1ccc(CC2CC(=O)N(CCc3ccccc3)C2=O)cc1 (stereo not drawn)	4%	-1%	?	-8%	12%
SMILES	RORgamma inh	ALDH1A1 block	VP16 counter	PLK1 PBD inh	Sfp inh
CC(C)(C)C(=O)Nc1ccccc1C(=O)Nc1ccccn1	37%	-12%	1%	5%	13%
CC(=O)OCC(NC(=O)C(Cc1ccccc1)NC(=O)OC(C)(C)C)C1OC(n2cc(C)c(=O)[nH]c2=O)C(OC(C)=O)C1OC(C)=O (stereo not drawn)	-10%	/	-9%	/	-11%
CC1CCN(C(=O)C2CCN(C(=O)c3cc4sccc4n3Cc3ccc(F)cc3)CC2)CC1	-15%	14µM*	?	-6%	8%
Cc1ccccc1-n1c(C)nc2ccccc21	11µM*	-2%	7%[0.365 µM]	0%	7%
COC(=O)c1sc(NC(=S)NNC(=O)c2c(Br)c(C)nn2C)c(C(=O)OC)c1C	6.3µM*	/	?	27µM*	-14%
COc1ccc(NS(=O)(=O)c2ccc(NC(=S)NC(=O)c3cccc(F)c3)cc2)nn1	1%	?	-9%	?	-20%
CC(=O)Nc1ccccc1NC(=O)C/C(C)=N/NC(=O)c1ccc([N+](=O)[O-])c(Cl)c1	?	8%	-8%	1%	-2%
O=C(NCc1ccco1)C1CC(=O)N(c2ccc(O)cc2)C1 (stereo not drawn)	-37%	1%	8%	3.4µM*	9%
COc1ccc(Cl)cc1NC(=O)CN1CCc2ccccc21	-3%	7.9µM*	10%	4%	-7%
COc1ccc(C(=O)N2CCC3(CC2)CCN(C(c2ccccc2)c2ccccc2)CC3)cc1	-10%	-4%	-17%	/	?
CCCOc1ccc(C(C)(O)CN2CCOCC2)cc1 (stereo not drawn)	0%	3%	1%	5%	17%
COC(=O)c1ccc(N2NC(=O)/C(=C/c3ccc(OC)c(OC)c3)C2=O)cc1	-3%	/	0%	21µM*	8%
C=CCOc1nc2c(c(=O)n(C)c(=O)n2C)n1Cc1ccccc1	?	/	-21%	-17%	4%
O=C1C2=CC[C@@H]3C(=O)N(c4ccc(F)cc4F)C(=O)[C@H]3[C@H]2[C@H](O)[C@H]2O[C@H]12	?	-6%[13.5 µM]	?	/	-10%
CCOC(=O)C1CCCN(C2CC(=O)N(c3cccc(C)c3)C2=O)C1 (stereo not drawn)	-22%	?	2%	-9%	-22%
CC1CN(c2ccc([N+](=O)[O-])c(NCCOc3ccc(Cl)cc3)c2)CC(C)N1 (stereo not drawn)	?	/	18µM*	0%	?
Cc1ccc(NC(=S)N/N=C/c2ccc(Cl)c([N+](=O)[O-])c2)cc1	18µM*	17%	?	1%	20%
COc1ccc(C(=O)Nc2ccc(S(=O)(=O)NC(C)=O)cc2)cc1[N+](=O)[O-]	9%	?	-6%	-9%	15%
COc1ccc(C2Nc3ccccc3NC3=C2C(=O)CC(C)(C)C3)cc1O (stereo not drawn)	-26%	/	4%	3.8µM*	16%
CCCCOc1ccc(C2OC34CCCCC3C(C#N)(C#N)C2(C#N)C(=N)O4)cc1 (stereo not drawn)	-29%	?	11%	21µM*	8%

Bioassay records from PubChem BioAssay.
